Inconclusive results are not listed. Activity calls are given as the source filed them. Unless noted, calls come from the whole dose curve; as a rule, active = well fitted curve in the direction sought with a large enough effect in the repeat runs; inconclusive = weak or mixed curves; inactive = no such curve, though single readings can be large; an effect the other way counts as inactive or inconclusive.
Columns and labels:
[1] = qHTS assay for small molecules that induce genotoxicity in human embryonic kidney cells expressing luciferase-tagged ATAD5 (AID 651632); note: nearly all actives have a fitted effect of over 15% in size
Method in brief: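 ATAD5-luc HEK293T, 2,000 cells/well; cpd or DMSO pin-transferred; 16 hr, 37C/5% CO2; Amplite 30 min RT; luminescence.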

[2] = qHTS assay for small molecule agonists of the p53 signaling pathway - cell viability (AID 651633; calls by dose curve;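 note: p53RE-bla HCT reporter cells with a stable beta-lactamase p53 reporter; series mostly up to about 83 µM; nearly all actives have a fitted effect of over 30% in size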)
Method in brief: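 p53RE-bla cells were treated with compound for 16 hours at 37 C. Cytotoxicity was then measured as CellTiter-Glo luminescence after 30 min at room temperature.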

[3] = qHTS assay for small molecules that induce genotoxicity in human embryonic kidney cells expressing luciferase-tagged ATAD5 - cell viability (AID 651634; calls by dose curve; note: nearly all actives have a fitted effect of over 25% in size)
Method in brief: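 Fluorescence from CellTiter-Fluor, reporting protease activity within live cells, served as the viability read-out. HEK293T cells carrying luciferase-tagged ATAD5 had been treated with compound for 15.5 hr at 37C.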

[4] = qHTS assay for small molecule disruptors of the mitochondrial membrane potential - cell viability (AID 720634; calls by dose curve;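 note: human HepG2 liver cancer cells; series mostly up to about 83 µM; nearly all actives have a fitted effect of over 20% in size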)
Method in brief: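 Cells: HepG2, 2,000/well, attached overnight. Compound 1 hr, 37 C/5% CO2. +m-MPI dye, +CellTiter-Glo 30 min RT. Readout: luminescence (ATP).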

[5] = qHTS assay to test for compound auto fluorescence at 590 nm (red) in HepG2 cells (AID 720674)
Method in brief: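 Seeding: 2,000 HepG2 cells/well, MEM/10% FBS, overnight 37 C. Dosing: compound vs DMSO. Incubation: 1 hr, 37 C, 5% CO2. Read: fluorescence 540 ex/590 em, Rose Bengal sodium as red reference.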

[6] = qHTS assay to test for compound auto fluorescence at 535 nm (green) in HepG2 cells (AID 720675)
[7] = qHTS assay to test for compound auto fluorescence at 460 nm (blue) in HEK293 cells (AID 720678)
Method in brief: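 HEK293 cells (2,000/well, medium with 10% dialyzed FBS) attached 4-5 hr, then exposed to compound overnight at 37C, 5% CO2. Blue fluorescence read at 405/460 nm, with triamterene as reference fluorophore.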

[8] = qHTS assay to test for compound auto fluorescence at 590 nm (red) in HEK293 cells (AID 720679)
Method in brief: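 HEK293 cells (2,000/well, 10% dialyzed FBS) attached 4-5 hr, then dosed with compound or DMSO and incubated overnight at 37C, 5% CO2. Red fluorescence read at 540/590 nm, Rose Bengal sodium as reference fluorophore.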

[9] = qHTS assay for small molecule disruptors of the mitochondrial membrane potential (AID 720635)
Method in brief: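 HepG2 cells exposed to compound 1 hr at 37C, then Mito-MPS dye 30 min. Ratio read of aggregate (540/590 nm) versus monomer (490/535 nm) fluorescence.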
% is set by controls: 0 for no effect and ±100 for the full control effect.

CC(C)OC(=O)CCC(=O)OC(C)C
inactive: outcome [1] | outcome [2] | Potency [3] | outcome [4] | outcome [5] | outcome [6] | outcome [7] | outcome [8]

Cc1ccc(C(=O)O)cc1[N+](=O)[O-]
inactive: outcome [1] | outcome [2] | Potency [3] | outcome [4] | Potency [9] | outcome [5] | outcome [6] | outcome [7] | outcome [8]

COc1ccc(CCO)cc1
inactive: outcome [1] | outcome [2] | Potency [3] | outcome [4] | outcome [5] | outcome [6] | outcome [7] | outcome [8]

OCC(O)CN1CCN(c2ccccc2)CC1 (centres undefined)
inactive: outcome [1] | outcome [2] | Potency [3] | outcome [4] | Potency [9] | outcome [5] | outcome [6] | outcome [7] | outcome [8]

CC(C)C1OCCN1CCOC(=O)NCCCCCCNC(=O)OCCN1CCOC1C(C)C (centres undefined)
inactive: outcome [1] | outcome [2] | Potency [3] | outcome [4] | outcome [5] | outcome [6] | outcome [7] | outcome [8]

N#Cc1ccccc1O
inactive: outcome [1] | outcome [2] | Potency [3] | outcome [4] | outcome [5] | outcome [6] | outcome [7]

CO[C@@]1(NC(=O)Cc2cccs2)C(=O)N2C(C(=O)O)=C(COC(N)=O)CS[C@@H]21
inactive: outcome [1] | outcome [2] | Potency [3] | outcome [4] | Potency [9] | outcome [5] | outcome [6] | outcome [7] | outcome [8]

CC(S)C(C)S (centres undefined)
inactive: outcome [1] | outcome [2] | Potency [3] | outcome [4] | Potency [9] | outcome [7] | outcome [8]

OCCN1CCOCC1
inactive: outcome [1] | outcome [2] | Potency [3] | outcome [4] | outcome [5] | outcome [6] | outcome [7]

C/C=C(\C)C(C)=O
inactive: outcome [1] | outcome [2] | Potency [3] | outcome [4] | outcome [5] | outcome [7] | outcome [8]

O=C(O)CNC(=O)CNC(=O)CNC(=O)CSC(=O)c1ccccc1
inactive: outcome [1] | outcome [2] | Potency [3] | outcome [4] | Potency [9] | outcome [5] | outcome [7] | outcome [8]

CC(C)[C@H]1CC[C@H](C)C[C@@H]1O
inactive: outcome [1] | outcome [2] | Potency [3] | outcome [4] | Potency [9] | outcome [5] | outcome [6] | outcome [7] | outcome [8]

CCCCCC(C)O (centres undefined)
inactive: outcome [1] | outcome [2] | Potency [3] | outcome [4] | Potency [9] | outcome [5] | outcome [6] | outcome [7] | outcome [8]

C=C(C)[C@@H]1CC=C(C)C(=O)C1
inactive: outcome [1] | outcome [2] | Potency [3] | outcome [4] | outcome [5] | outcome [6] | outcome [7] | outcome [8]

CN1C[C@@H]2C[C@H]1CN2c1cc2c(cc1F)c(=O)c(C(=O)O)cn2C1CC1
inactive: outcome [1] | outcome [2] | Potency [3] | outcome [4] | outcome [5] | outcome [7] | outcome [8]

CN(C)CCN(C)CCO
inactive: outcome [1] | outcome [2] | Potency [3] | outcome [4] | Potency [9] | outcome [5] | outcome [6] | outcome [7] | outcome [8]

CO/N=C(/C(=O)N[C@@H]1C(=O)N2C(C(=O)[O-])=C(C[n+]3ccn4ncccc43)CS[C@H]12)c1nsc(N)n1
inactive: outcome [1] | outcome [2] | Potency [3] | outcome [4] | Potency [9] | outcome [6] | outcome [7] | outcome [8]

COc1cc2c(cc1OC)C(=O)C(CC1CCN(Cc3ccccc3)CC1)C2 (centres undefined)
inactive: outcome [1] | outcome [2] | Potency [3] | outcome [4] | Potency [9] | outcome [5] | outcome [6] | outcome [7] | outcome [8]

C[C@]12CCC(=O)C=C1CC[C@H]1[C@@H]3CC[C@](O)(C(=O)CO)[C@@]3(C)C[C@H](O)[C@@]12F
inactive: outcome [1] | outcome [2] | Potency [3] | outcome [4] | Potency [9] | outcome [5] | outcome [6] | outcome [7] | outcome [8]

Cc1c(NC(=O)c2cccnc2)c(=O)n(-c2ccccc2)n1C
inactive: outcome [1] | outcome [2] | Potency [3] | outcome [4] | Potency [9] | fluorescence, relative to Rose Bengal [5] 0.269% [at 18.6 µM] | fluorescence, % of triamterene [7] -0.0133% [at 18.6 µM] | fluorescence, % of fluorescent control [8] 0.237% [at 18.6 µM]

CC(C)Cn1cnc2c1c(=O)n(C)c(=O)n2C
inactive: outcome [1] | outcome [2] | Potency [3] | outcome [4] | Potency [9] | outcome [6] | outcome [7] | outcome [8]

CCCCCCCCCCCCCBr
inactive: outcome [1] | outcome [2] | Potency [3] | outcome [4] | outcome [5] | outcome [6] | outcome [7]

O=Cc1ccccc1Cl
inactive: outcome [1] | outcome [2] | Potency [3] | outcome [4] | Potency [9] | outcome [5] | outcome [6] | outcome [7] | outcome [8]

CCCC(=O)OC/C=C(\C)CCC=C(C)C
inactive: Potency [3] | outcome [4] | outcome [5] | outcome [6] | outcome [7] | outcome [8]

O=NN(CCCl)C(=O)NC1CCCCC1
inactive: outcome [1] | Potency [3] | outcome [4] | Potency [9] | outcome [5] | outcome [6] | outcome [7] | outcome [8]

CC1=C(C(=O)O)N2C(=O)[C@@H](NC(=O)[C@H](N)C3=CCC=CC3)[C@H]2SC1
inactive: outcome [2] | Potency [3] | outcome [4] | Potency [9] | outcome [5] | outcome [6] | outcome [7] | outcome [8]
